Measured values as given in publication PMC4336329 (PLoS ONE, 2015).
Screen size: about 310,000 compounds; about 2,200 (0.71%) showed an effect of 50% or more. The effect is printed as a negative number. Shown is part of a subset that was picked to be rich in strong results.

The compounds below were run against human ether-à-go-go-related gene (hERG) potassium channel (human, UniProt Q12809) (assay: primary screen, population patch clamp on CHO cells stably expressing hERG; higher = less effect of the substance).
Chain of human ether-à-go-go-related gene (hERG) potassium channel (Q12809 whole entry, looked up): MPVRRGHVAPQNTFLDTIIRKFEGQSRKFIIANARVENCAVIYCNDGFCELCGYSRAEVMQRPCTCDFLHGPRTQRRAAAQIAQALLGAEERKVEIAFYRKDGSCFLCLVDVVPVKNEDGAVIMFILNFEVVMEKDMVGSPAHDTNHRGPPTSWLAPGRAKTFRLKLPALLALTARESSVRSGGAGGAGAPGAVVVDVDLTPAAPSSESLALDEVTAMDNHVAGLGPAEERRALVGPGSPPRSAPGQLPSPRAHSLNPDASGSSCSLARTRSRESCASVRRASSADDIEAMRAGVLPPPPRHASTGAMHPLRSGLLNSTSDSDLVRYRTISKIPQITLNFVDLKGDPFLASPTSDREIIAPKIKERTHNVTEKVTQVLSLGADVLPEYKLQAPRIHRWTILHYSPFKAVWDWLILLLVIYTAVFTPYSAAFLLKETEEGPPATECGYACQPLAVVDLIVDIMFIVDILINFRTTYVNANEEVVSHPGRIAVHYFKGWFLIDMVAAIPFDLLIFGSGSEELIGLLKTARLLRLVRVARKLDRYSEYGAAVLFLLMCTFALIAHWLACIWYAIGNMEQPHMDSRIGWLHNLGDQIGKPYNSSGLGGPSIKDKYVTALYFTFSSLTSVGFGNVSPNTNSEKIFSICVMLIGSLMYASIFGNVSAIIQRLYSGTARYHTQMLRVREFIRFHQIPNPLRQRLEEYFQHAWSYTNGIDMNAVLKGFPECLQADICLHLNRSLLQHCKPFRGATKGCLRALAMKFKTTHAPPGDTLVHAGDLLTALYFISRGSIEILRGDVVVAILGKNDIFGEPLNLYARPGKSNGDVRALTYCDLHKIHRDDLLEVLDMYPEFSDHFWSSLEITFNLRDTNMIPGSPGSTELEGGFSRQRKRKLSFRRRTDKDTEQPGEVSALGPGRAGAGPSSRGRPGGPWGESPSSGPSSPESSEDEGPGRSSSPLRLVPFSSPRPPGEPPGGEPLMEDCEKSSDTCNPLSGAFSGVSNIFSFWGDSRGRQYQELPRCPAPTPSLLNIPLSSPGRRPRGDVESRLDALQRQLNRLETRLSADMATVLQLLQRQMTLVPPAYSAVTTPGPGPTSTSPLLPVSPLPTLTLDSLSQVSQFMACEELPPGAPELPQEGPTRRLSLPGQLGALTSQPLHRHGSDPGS
`CCOC(=O)C1(Cc2ccccc2)CCN(CC2CC=CCC2)CC1` (stereo not drawn) was tested, and the “hERG current change (%, negative = inhibition) at 1uM” value was -5.83%.
`COc1ccc(OC)c(NC(=O)CN2CCC(NC(=O)c3ccccc3C)CC2)c1` was tested, and the “hERG current change (%, negative = inhibition) at 1uM” value was -4.31%.
With `CCOc1ccc(OCCC(=O)Nc2ccc3c(c2)OCO3)cc1` the “hERG current change (%, negative = inhibition) at 1uM” value was 11.1%.
`S=C(N/N=C/c1cccc2ccccc12)Nc1cccc(Cl)c1` was tested, and the “hERG current change (%, negative = inhibition) at 1uM” value was 11.3%.
`COc1ccc(-n2c(SCC(=O)Nc3nccs3)nnc2-c2ccccc2)cc1` was tested, and the “hERG current change (%, negative = inhibition) at 1uM” value was 13.9%.
In the case of `COc1ccc(CN2CCCC(CNC(=O)c3ccc(F)cc3)C2)cc1OC` (stereo not drawn), the “hERG current change (%, negative = inhibition) at 1uM” value is reported as -54.3%.
For `O=C(c1ccc(F)cc1)C1CCN(Cc2cn[nH]c2-c2ccccc2)CC1`, the “hERG current change (%, negative = inhibition) at 1uM” value was -84.2%.
In the case of `Cc1ccccc1OCC(=O)Nc1ccccc1C(=O)N1CCCCC1`, the “hERG current change (%, negative = inhibition) at 1uM” value is reported as -4.24%.
With `O=C(CC1NCCc2ccccc21)Nc1ccccc1` (stereo not drawn) the “hERG current change (%, negative = inhibition) at 1uM” value was 4.29%.
For `O=C(O)c1ccc(S(=O)(=O)NC2CCCCCC2)cc1`, the “hERG current change (%, negative = inhibition) at 1uM” value was 13.5%.
For `CC1(C)C(=O)OC(c2c3ccccc3cc3ccccc23)C(C)(C)C1=O` (stereo not drawn), the “hERG current change (%, negative = inhibition) at 1uM” value was 0.485%.
For `O=C(CSc1nc(-c2cccs2)nc2ccccc12)NC1CCS(=O)(=O)C1` (stereo not drawn), the “hERG current change (%, negative = inhibition) at 1uM” value was 17.3%.
In the case of `CCC(C)Nc1nc(-c2ccccn2)nc2ccccc12` (stereo not drawn), the “hERG current change (%, negative = inhibition) at 1uM” value is reported as -11.6%.
`COc1ccc(C(C)n2c(C)c3c(C)nnc(C)c3c2C)cc1` (stereo not drawn) was tested, and the “hERG current change (%, negative = inhibition) at 1uM” value was -52.3%.
With `O=C(Nc1ccccc1)C1CCCN1/C=C/C(=O)C(F)(F)F` (stereo not drawn) the “hERG current change (%, negative = inhibition) at 1uM” value was 2.92%.
With `CCN(CC)c1ccc(/C=N/NC(=O)CNC(=O)c2ccccn2)cc1` the “hERG current change (%, negative = inhibition) at 1uM” value was -7.85%.
For `O=C(CSc1nc2c(sc3ccccc32)c(=O)n1CCCN1CCCC1)NCc1ccccc1`, the “hERG current change (%, negative = inhibition) at 1uM” value was -67.9%.
For `Cc1cc(C)nc(/N=C2\NC(=O)CC3C(=O)NCCN23)n1` (stereo not drawn), the “hERG current change (%, negative = inhibition) at 1uM” value was 13.1%.
`COc1ccc([C@@H]2[C@@H](C(=O)C(C)(C)C)N3N=Cc4ccccc4[C@@H]3C23C(=O)OC(C)(C)OC3=O)cc1OC` was tested, and the “hERG current change (%, negative = inhibition) at 1uM” value was -5.04%.
In the case of `N#CCCn1cc(C(=O)Nc2ccc(C(=O)O)cc2)c(-c2ccc([N+](=O)[O-])cc2)n1`, the “hERG current change (%, negative = inhibition) at 1uM” value is reported as 16%.
In the case of `COc1ccc(NC(=O)CN2CCN(CC#N)CC2)cc1`, the “hERG current change (%, negative = inhibition) at 1uM” value is reported as -44.9%.
`CCC(C)(C(=O)NC1CCCCC1)N(CC1CCCO1)C(=O)CNC(=O)c1ccccc1` (stereo not drawn) was tested, and the “hERG current change (%, negative = inhibition) at 1uM” value was 9.5%.
For `Clc1ccccc1CSc1nnc(-c2cccnc2)n1Cc1ccco1`, the “hERG current change (%, negative = inhibition) at 1uM” value was -14.2%.
`Cc1cc(C)c2cc(CN(CCN3CCCC3)C(=O)Nc3ccc(F)cc3)c(=O)[nH]c2c1` was tested, and the “hERG current change (%, negative = inhibition) at 1uM” value was -57.9%.
`CCCN(CC(=O)Nc1ccccc1C)C(=O)C1CCN(c2ncnc3sc(C)c(C)c23)CC1` was tested, and the “hERG current change (%, negative = inhibition) at 1uM” value was -56.5%.
In the case of `NS(=O)(=O)c1cccc2c1c([N+](=O)[O-])cc1nc([O-])c([O-])nc12.[Na+]`, the “hERG current change (%, negative = inhibition) at 1uM” value is reported as 20.2%.
`Cc1ccc(CNC(=O)CSc2nc3c(sc4ccccc43)c(=O)n2CCCN2CCCC2)cc1` was tested, and the “hERG current change (%, negative = inhibition) at 1uM” value was -57.9%.
In the case of `CSc1nc(NCc2ccco2)c2c3c(sc2n1)CN(C)CC3`, the “hERG current change (%, negative = inhibition) at 1uM” value is reported as -38.8%.
In the case of `CCn1ccnc1CNC(=O)CC1C(=O)NCCN1Cc1ccc(F)cc1Cl` (stereo not drawn), the “hERG current change (%, negative = inhibition) at 1uM” value is reported as 13.5%.
For `Cc1ccc(CCNC(=O)C2CCN(S(=O)(=O)N3CCC4(CC3)OCCO4)CC2)cc1`, the “hERG current change (%, negative = inhibition) at 1uM” value was 9.02%.
For `Cc1c(NC(=O)c2ccc(Cl)s2)c(=O)n(-c2ccccc2)n1C`, the “hERG current change (%, negative = inhibition) at 1uM” value was 8.57%.
In the case of `CCCCCCn1c(N2CCN(c3ccccc3)CC2)nc2c1c(=O)[nH]c(=O)n2C`, the “hERG current change (%, negative = inhibition) at 1uM” value is reported as -20.5%.
For `O=C(NCc1ccco1)c1scc2c1OCCO2`, the “hERG current change (%, negative = inhibition) at 1uM” value was 6.64%.
With `COc1ccccc1/C=C1\SC(=O)N(CCC(=O)N2CCCCC2CCO)C1=O` (stereo not drawn) the “hERG current change (%, negative = inhibition) at 1uM” value was 14.7%.
`Cc1cc(C)n2nc(SCc3ccc(C#N)cc3)nc2n1` was tested, and the “hERG current change (%, negative = inhibition) at 1uM” value was 6.64%.
`Cc1csc(NC(=O)C2=NN(c3ccccc3)C(=O)CC2)n1` was tested, and the “hERG current change (%, negative = inhibition) at 1uM” value was 9.03%.
For `CC(C)OP(=O)(OC(C)C)C(Nc1ccccc1)c1cccc([N+](=O)[O-])c1` (stereo not drawn), the “hERG current change (%, negative = inhibition) at 1uM” value was 12%.
In the case of `CC(=O)NS(=O)(=O)c1ccc(NC(=O)C2C3C=CC(C3)C2C(=O)O)cc1` (stereo not drawn), the “hERG current change (%, negative = inhibition) at 1uM” value is reported as 7.33%.
With `CCOC(=O)c1c(-c2ccc(C)cc2C)csc1NC(=O)CSc1nnnn1C` the “hERG current change (%, negative = inhibition) at 1uM” value was -3.8%.
`CCOC(=O)CNc1c(-c2ccc(OC)cc2)nc2ccc(Cl)cn12` was tested, and the “hERG current change (%, negative = inhibition) at 1uM” value was -68.4%.
`CCOC(=O)C1(Cc2cccc(F)c2)CCN(Cc2cnn(CC)c2)CC1` was tested, and the “hERG current change (%, negative = inhibition) at 1uM” value was -4.74%.
For `CC1Sc2n(c3ccccc3[n+]2C)N=C1c1ccccc1.[Br-]` (stereo not drawn), the “hERG current change (%, negative = inhibition) at 1uM” value was -16.8%.
With `CCNC(=O)c1cc2c(=O)n3cccc(C)c3nc2n(CCc2ccccc2)c1=N` the “hERG current change (%, negative = inhibition) at 1uM” value was -90.7%.
In the case of `CCn1c(=O)c(C(=O)CN(C)Cc2ccc(F)cc2)c(N)n(Cc2ccccc2)c1=O`, the “hERG current change (%, negative = inhibition) at 1uM” value is reported as -33.6%.
In the case of `COc1cc(CCC(=O)OCC(=O)Nc2ccc(F)c(F)c2)cc(OC)c1OC`, the “hERG current change (%, negative = inhibition) at 1uM” value is reported as 3.59%.
`COC(=O)c1cc(S(=O)(=O)NCC2CCN(Cc3ccc(C)cc3)CC2)c[nH]1` was tested, and the “hERG current change (%, negative = inhibition) at 1uM” value was -63%.
In the case of `COc1cc2c(cc1OC)/C(=C/C#N)NC(C)(C)C2`, the “hERG current change (%, negative = inhibition) at 1uM” value is reported as 7.09%.
In the case of `CN(CC#CC(O)(c1ccccc1)c1ccccc1)C(C)(C)C`, the “hERG current change (%, negative = inhibition) at 1uM” value is reported as -40.8%.
For `COc1cccc(-c2nc3n(n2)C(c2ccc4c(c2)OCO4)C(C(N)=O)=C(C)N3)c1` (stereo not drawn), the “hERG current change (%, negative = inhibition) at 1uM” value was 6.43%.
For `CC(=O)Nc1ccc(NC(=O)C(C)OC(=O)CCC(=O)c2ccc(F)cc2)cc1` (stereo not drawn), the “hERG current change (%, negative = inhibition) at 1uM” value was 8.41%.
In the case of `CN(Cc1nc2ccccc2c(=O)[nH]1)C(=O)c1cccc(S(=O)(=O)N2CCCCCC2)c1`, the “hERG current change (%, negative = inhibition) at 1uM” value is reported as 4.23%.
For `O=C(COc1ccc(F)cc1)Nc1ccc(-n2cnnn2)cc1`, the “hERG current change (%, negative = inhibition) at 1uM” value was -27.2%.
For `COc1ccc(CCN(C)CC(O)COc2ccc(C(C)=O)cc2OC)cc1OC` (stereo not drawn), the “hERG current change (%, negative = inhibition) at 1uM” value was 8.67%.
For `S=C(N/N=C/c1ccco1)NC1CC2CCC1C2` (stereo not drawn), the “hERG current change (%, negative = inhibition) at 1uM” value was 8.84%.
